# Screens (PubChem)
# Compounds with a hit are over-represented: about 3.5% of the library has one in this group of screens.
# TEAD-YAP block – TEAD-YAP interaction inhibition, primary screen, TEAD-YAP interaction inhibitor project, luminescence, HEK-TIYL cells. TEAD-Gal4/YAP UAS-luciferase luminescence. inhibition, % at 9.12 µM. 1.4% of 640,000 active. AID 1259422, 2018; in the data active means inhibition above about 32%;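 further: 0% = median of test compound wells and 100% = reference inhibitor wells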
# GPR151 ag – activators of human GPR151, primary screen, cell-based, PathHunter beta-arrestin, luminescence; activation, % at 11.2 µM; PathHunter beta-arrestin GPR151 cells; 1% of 650,000 active; in the data active means activation above about 4.9%;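 further: 0% = median of compound wells and 100% = cells with positive control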
# MITF primary – MITF inhibitors, primary screen, biochemical, AlphaScreen, human | Microphthalmia-associated transcription factor (Homo sapiens), O75030 | AlphaScreen MITF homodimerization, bead proximity signal | inhibition, % at 2.6 µM | 0.91% of 650,000 active | AID 1259374, 2018; in the data active means inhibition above about 50%;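 further: 0% = vehicle wells with protein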
# FBW7 activator – FBW7 E3 ligase activators, primary screen, biochemical, AlphaScreen, human | F-box/WD repeat-containing protein 7 (Homo sapiens), Q969H0 | AlphaScreen FBW7–phospho-cyclin E peptide binding, activator screen | normalized activity (activation), % at 26.1 µM | 0.13% of 650,000 active; in the data active means normalized activity above about 1.9%;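 further: purified mutant Fbw7 with reduced substrate affinity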
# Target sequence (Q969H0 whole entry, looked up): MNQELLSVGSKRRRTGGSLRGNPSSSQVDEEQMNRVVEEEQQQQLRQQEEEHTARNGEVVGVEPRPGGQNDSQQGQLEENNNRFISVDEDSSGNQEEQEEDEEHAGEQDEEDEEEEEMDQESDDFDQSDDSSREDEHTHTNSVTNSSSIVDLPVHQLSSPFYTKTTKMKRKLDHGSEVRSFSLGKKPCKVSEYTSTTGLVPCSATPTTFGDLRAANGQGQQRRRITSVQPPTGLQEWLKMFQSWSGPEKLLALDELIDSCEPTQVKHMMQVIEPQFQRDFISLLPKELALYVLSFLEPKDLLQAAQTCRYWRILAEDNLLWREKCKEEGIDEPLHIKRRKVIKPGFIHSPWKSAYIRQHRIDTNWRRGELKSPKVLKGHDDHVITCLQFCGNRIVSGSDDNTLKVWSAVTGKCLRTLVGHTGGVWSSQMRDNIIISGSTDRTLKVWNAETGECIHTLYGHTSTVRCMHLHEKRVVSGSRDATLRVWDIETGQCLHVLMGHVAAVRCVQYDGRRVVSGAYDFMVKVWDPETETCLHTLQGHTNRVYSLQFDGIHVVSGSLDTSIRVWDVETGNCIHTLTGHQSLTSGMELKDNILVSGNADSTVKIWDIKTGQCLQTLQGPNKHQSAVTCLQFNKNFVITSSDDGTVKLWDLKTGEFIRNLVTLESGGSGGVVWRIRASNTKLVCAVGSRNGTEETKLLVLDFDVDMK
# Active calls of the source: *; ! = not confirmed by another sample.
SMILES,TEAD-YAP block,GPR151 ag,MITF primary,FBW7 activator
COC(=O)c1ccc(NC(=O)CSc2ncn[nH]2)cc1,-9,-4,6,2.4*
Cc1ccc(C(C)C)c(OCC(=O)N/N=C/c2ccc[nH]2)c1,-1,-1,-9,0
CC(=O)OC(=C(Cl)Cl)c1ccc(C(OC(C)=O)=C(Cl)Cl)cc1,42*,4,-1,0
CCOC(=O)N1CCN(c2c(N3CCN(c4ccc(F)cc4)CC3)c(=O)c2=O)CC1,-5,-2,-4,0
CC(=O)c1cccc(-c2cccc(C(N)=O)c2)c1,-6,5,0,0
COc1cc(/C=C2\SC(=O)N(CCN)C2=O)ccc1OC(F)F,8,1,0,0
COc1cccc(CN2CCN(Cc3cc(F)cc(F)c3)CC2CCO)c1 (configuration not stated),-1,0,4,0
CCCCN(C)c1ncnc(N)c1[N+](=O)[O-],41*,-2,17,0
COc1ccc(CN2C[C@@H]3C[C@@H](c4cc5ccccc5o4)N4CCC[C@@]34C2=O)cc1,77*,0,-7,0
O=C(Cn1c2ccccc2n2nc(-c3cccs3)nc12)c1ccccc1,-7,1,-3,0
CCn1c(=NC(=O)c2ccco2)sc2cccc(F)c21,-36,1,5,0
COc1ccc(OCC2c3cc(OC)c(OC)cc3CCN2C(=O)c2ccc([N+](=O)[O-])cc2)cc1 (configuration not stated),-11,0,-17,0
Cc1cc(NCCOc2ccccc2)nc(Nc2ccc(-n3ccnc3)cc2)n1,40*,5,1,0
Cc1cc2nc(C3CCCCN3C(=O)CCc3c(C)noc3C)[nH]c2cc1C (configuration not stated),0,0,-4,0
CCOc1ccc(Nc2cc(N3CCC(C)CC3)c3noc4c3c2C(=O)c2ccccc2-4)cc1,-2,0,14,0
COc1ccc(CCNc2nc(-c3c(C)nn(C)c3C)nc3c2ncn3-c2ccsc2)cc1,-6,3,5,0
O=C(Nc1ccc(C(=O)c2ccc(Cl)cc2)c(Cl)c1)c1cc(Cl)ccc1O,40*,1,1,0
COC(=O)c1ccc(NC(=O)C(C)NS(=O)(=O)c2cc(Cl)ccc2Cl)cc1 (configuration not stated),3,-1,6,0
Cc1ccc(-c2cnc3ccc(NCc4ccc5c(c4)OCO5)nn23)cc1,48*,0,8,0
Cc1c(Br)c(C(F)(F)F)nn1CC(=O)NCc1ccc(F)cc1C(F)(F)F,36*,-1,-1,0
COc1ccc2nc(N=Nc3c(O)[nH]c(=O)[nH]c3=O)sc2c1,4,-2,15,0
Clc1ccc(-n2c(SCCN3CCOCC3)nnc2-c2cccnc2)cc1,-1,0,19,0
CCOC(=O)CCCSc1nc(N)c2c3c(sc2n1)CCCC3,88*,0,7,0
COc1ccc(CCc2nnc(CCC(=O)NCc3ccccc3F)o2)cc1,-47,0,-26,0
C/C(=N\NC(=O)c1cc(-c2cccnc2)nc2ccccc12)c1ccccc1O,41*,2,6,0
SMILES,TEAD-YAP block,GPR151 ag,MITF primary,FBW7 activator
CC(C)CNC(=O)c1ccc2c(c1)CC(c1nc3ccc(-c4ccnc(N)n4)cc3[nH]1)CO2 (configuration not stated),-8,-1,0,2.3*
CCCCCCn1nc(C(=O)Nc2cc(C(N)=O)cc(C(N)=O)c2)c2ccccc2c1=O,-4,2,-11,2.1*
CCCNC(=O)CCS(=O)(=O)c1nc(-c2ccc(OC)cc2)cc(C(F)(F)F)n1,10,0,3,2.1*
C=CCN1C(=O)C2(NC(=O)c3ccccc3N2)c2ccccc21 (configuration not stated),66*,0,13,1
CCc1nc(SCc2ccc(Cl)cc2Cl)c(C#N)c2c1CCCC2,1,-1,7,2.2*
CC1=C(C(=O)N2CCN(C3CCCCC3)CC2)C2(CCCCC2)OC1=O,-3,0,5,0
Cc1ccc(S(=O)(=O)Nc2nnc(C)s2)cc1,-1,0,2,0
O=C(NNS(=O)(=O)c1cccs1)c1[nH]c2ccccc2c1Cl,-12,0,5,0
O=c1cc(CNCc2cccs2)c2cc3c(cc2o1)CCC3,45*,-2,0,0
COc1cccc(/C=N/NC(=O)COc2cc(C)ccc2C(C)C)c1O,57*,0,1,0
COc1ccccc1N1CCN(c2ncc(C(=O)NCc3cccnc3)c3ccccc23)CC1,37*,0,-11,0
COc1ccc(CCNS(=O)(=O)c2ccc(CCNC(C)=O)cc2)cc1,-9,-2,-5,0
N#C/C(=C\c1c(Cl)cccc1Cl)c1ccc(Cl)cc1,16,1,-3,0
OCCNc1nc(Nc2nccc3ccccc23)nc2c1ncn2-c1ccsc1,58*,1,0,0
CN(CC1COCCO1)C(=O)c1ccc(OC2CCN(C(=O)c3cccnc3)CC2)cc1 (configuration not stated),-3,2,-1,0
O=c1cc(CN2CCN(c3ccccc3O)CC2)c2cc(O)c(O)cc2o1,-5,0,90*,0
Cc1ccc2nc(NC(=O)CSCC(=O)O)sc2c1,60*,-1,1,0
c1ccc(OCCNc2nc(Nc3ccccn3)nc3c2ncn3-c2ccsc2)cc1,11,0,3,0
CC(C)CS(=O)(=O)C1=NSC2=NC(=O)/C(=C\c3ccc(Br)o3)C(=N)N21,5,-1,77*,0
COc1ccc(C2C(C(C)=O)=C(O)C(=O)N2c2nc3ccccc3s2)c(OC)c1 (configuration not stated),47*,0,1,0
CCOC(=O)COc1ccc(C=C2C(=O)NC(=S)NC2=O)cc1Br,-5,1,0,0
Cc1nn(-c2ccccc2)c(Cl)c1/C=N/Nc1ncnc(N)c1[N+](=O)[O-],32*,2,2,0
COc1ccccc1OCc1cccc(C(=O)NCC(C)C)c1,-36,-1,6,0
CN(C)Cc1ccc2c(sc3nc4n(c(=O)c32)CCCCC4)c1O,53*,-1,8,0
O=[N+]([O-])c1cccc(-c2nc(-c3ccccc3Cl)no2)c1,-11,0,6,2.1*
SMILES,TEAD-YAP block,GPR151 ag,MITF primary,FBW7 activator
c1ccc(CNc2nccc(Nc3ccncn3)n2)cc1,-11,0,-10,0
Cc1cc(/C=C2/C(=O)NC(=O)N(C)C2=O)c(C)n1-c1ccc(F)cc1,-1,0,14,0
COc1cccc(C2C(C(C)=O)=C(O)C(=O)N2c2nc3ccccc3s2)c1 (configuration not stated),-46,0,8,0
COc1ccc(N2CCn3c(SCc4cccc(Cl)c4)nnc32)cc1,7,1,5,0
O=C(C(=O)N1CCN(C(=O)c2ccco2)CC1)c1c(-c2ccccc2)cc2ccccn12,42*,0,3,0
Cc1nc2cc(C(=O)NCCN3CCOCC3)ccc2n1-c1ccc(Br)cc1,2,-1,-9,0
CCSC1=C(C#N)C(c2ccc(Cl)cc2)CC(=O)N1 (configuration not stated),-2,0,4,0
CC(C)Cc1cc(C(=O)Nc2cccc(O)c2)no1,87*,-1,5,0
